BRCT inh red: qHTS Assay for Inhibitors of BRCT-Phosphoprotein Interaction (Red Fluorophore) | BRCT-phosphopeptide binding, red fluorescence polarization | 75,000 tested, 0.03% active | Breast cancer type 1 susceptibility protein (Homo sapiens), P38398 | Potency, µM (highest dose often 76.9 µM), inactives show at the top dose activity change, negative = inhibition, actives largely listed as inhibitors; further: on the % scale 0 is the no-effect control and ±100 the full control effect
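Fluorescence polarization: 100 nM His-tagged BRCA1 BRCT with 100 nM TAMRA-labelled phospho-BACH1 decapeptide, phosphate buffer pH 7.3 with 150 mM NaCl, DTT, 0.01% Tween 20; 12 min RT. Binding inhibition seen as FP decrease.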
BRCT PPI green: qHTS Assay for Inhibitors of BRCT-Phosphoprotein Interaction (Green Fluorophore); Breast cancer type 1 susceptibility protein (Homo sapiens), P38398; BRCA1 BRCT-phosphopeptide binding, green fluorescence polarization; Potency, µM (titrated, usually from 76.9 µM), for inactives: at the highest dose activity change, negative = inhibition, actives largely listed as inhibitors; 75,000 tested, 0.05% active; AID 875, 2007;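 further: potency means the concentration at half of the fitted maximal effect; plate controls were peptide without protein for full effect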
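Fluorescence polarization: His-tagged BRCT (~35 kDa BRCA1 C-terminus, 250 nM) bound to 100 nM fluorescein-labeled phosphorylated 10-aa BACH1 peptide, pH 7.3 phosphate buffer with DTT and Tween 20. Compounds incubated 12 min at room temperature; inhibition read as lowered polarization.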
YjeE inh: qHTS Assay for Inhibitors of YjeE | tRNA threonylcarbamoyladenosine biosynthesis protein TsaE (Escherichia coli (strain … | purified YjeE enzyme, qHTS inhibition assay | Potency, µM | 71,000 tested, 0.05% active | AID 605, 2007
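Purified YjeE (10 uM) with BODIPY Texas Red-labeled ADP probe (2 uM); compounds pin-transferred, 15 min at room temperature. Binding inhibition read as decreased fluorescence polarization; ADP titration as control.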
ALOX15 inhib: qHTS Assay for Inhibitors of 15-hLO (15-human lipoxygenase); purified 15hLO-1, xylenol orange hydroperoxide absorbance; Potency, µM (series often up to 57.1 µM), for the others: top-dose activity change, negative = inhibition, actives largely listed as inhibitors; 74,000 tested, 1.4% active; AID 887, 2007; further: potency means the concentration at half of the fitted maximal effect; on the % scale 0 is the no-effect control and ±100 the full control effect; nearly all actives have a fitted effect of over 55% in size
Target sequence (P16050 whole entry, looked up): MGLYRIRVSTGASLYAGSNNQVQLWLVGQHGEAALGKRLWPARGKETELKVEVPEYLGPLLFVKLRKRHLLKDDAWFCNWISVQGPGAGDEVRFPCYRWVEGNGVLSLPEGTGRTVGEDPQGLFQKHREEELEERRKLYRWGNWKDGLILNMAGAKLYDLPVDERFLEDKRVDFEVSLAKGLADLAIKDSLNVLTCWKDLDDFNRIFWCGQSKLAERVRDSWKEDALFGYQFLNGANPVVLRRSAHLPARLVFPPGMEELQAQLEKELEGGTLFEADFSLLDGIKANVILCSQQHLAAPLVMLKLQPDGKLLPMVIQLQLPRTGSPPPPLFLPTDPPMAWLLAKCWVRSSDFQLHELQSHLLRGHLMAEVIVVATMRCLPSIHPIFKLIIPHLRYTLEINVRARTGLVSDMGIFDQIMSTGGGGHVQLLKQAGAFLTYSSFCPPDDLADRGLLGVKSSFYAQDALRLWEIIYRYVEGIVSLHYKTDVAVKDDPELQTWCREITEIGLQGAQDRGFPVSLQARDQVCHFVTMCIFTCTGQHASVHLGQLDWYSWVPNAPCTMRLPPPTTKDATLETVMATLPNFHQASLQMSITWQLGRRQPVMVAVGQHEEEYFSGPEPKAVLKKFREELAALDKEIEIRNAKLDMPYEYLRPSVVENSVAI
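Quantitative HTS in 25 mM Hepes pH 7.5 containing 0.01% Triton X-100: human 15hLO-1 at 40 nM, arachidonic acid at 50 uM, 6 min turnover. Product quantified via ferrous oxidation/xylenol orange, 573:405 nm absorbance ratio.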
DNA Pol III inh: qHTS Assay for Inhibitors of DNA Polymerase III Holoenzyme System; AID 603, 2007; Potency, µM (top dose mostly 57.1 µM), for inactives: at the top dose activity change, negative = inhibition; reconstituted DNA polymerase III holoenzyme replication, biochemical; 71,000 tested, 0.25% active; further: potency means the concentration at half of the fitted maximal effect; on the % scale 0 is the no-effect control and ±100 the full control effect
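Reconstituted *E. coli* holoenzyme (0.35 nM Pol III, 1 nM beta, 154 nM SSB, 2 nM primase) was preincubated with compound for 15 min at RT. Synthesis on 1.4 nM ssM13Gori ran 35 min, then was stopped with PicoGreen/EDTA and read as dsDNA fluorescence.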
Tau fil binding: qHTS Assay for Tau Filament Binding. Microtubule-associated protein tau (Homo sapiens), P10636. recombinant tau filaments, thioflavin S fluorescence, 15 h; filaments grown with octadecylsulfate alongside compound. Potency, µM (highest dose often 57.1 µM), for inactives: at the top dose activity change, negative = inhibition. 71,000 tested, 2% active;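 further: potency means the concentration at half of the fitted maximal effect; on the % scale 0 is the no-effect control and ±100 the full control effect; actives lower thioflavin S fluorescence by blocking filaments or displacing dye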
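ThS-based fibril read: tau 1 uM final, inducer ODS 30 uM final, 37 C for 15 h, ex 450/em 510 nm.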
tau ThS displ: Tau ThS binding assay; 60 tested, 40% active; shares compounds with Tau fil binding; recombinant tau filaments, Thioflavin S fluorescence displacement; Potency, µM; calls by dose curve
aSyn ThS displ: Alpha-synuclein ThS binding assay | shares compounds with Tau fil binding | recombinant alpha-synuclein fibrils, ThS fluorescence displacement | Potency, µM | 60 tested, 40% active; calls by dose curve
Abeta ThS displ: Beta amyloid ThS binding assay. 60 tested, 50% active. Potency, µM. AID 956, 2007. shares compounds with Tau fil binding. Abeta1-42 fibrillization, thioflavin S fluorescence, overnight 37 C; calls by dose curve
* = called active by the depositor; i = inactive; u = inconclusive; x = no result shown; [ ] = remark or other dose. Compounds with a hit are over-represented: about 3.3% of the library has one in this group of screens. Unless noted, the call rests on the fitted dose curve; in most records, active means well fitted curve in the direction sought with a large enough effect; inconclusive means small, poorly fitted or top-dose-only effect, or another doubt; inactive means no such curve, though single readings can be large; an effect the other way counts as inactive or inconclusive.

SMILES	BRCT inh red	BRCT PPI green	YjeE inh	ALOX15 inhib	DNA Pol III inh	Tau fil binding	tau ThS displ	aSyn ThS displ	Abeta ThS displ
C[C@]12CC[C@H]3c4ccc(O)cc4CC[C@@H]3[C@H]1CC[C@@H]2OC(=O)CCc1ccccc1	-1%[15.4 µM]	-1%[15.4 µM]	i	-11%[11.4 µM]	0%[11.4 µM]	-2%[11.4 µM]	x	x	x
Cc1ccc2nc(NC(=O)C3CCCN(S(=O)(=O)c4cccc5nonc45)C3)sc2c1 (stereo unspecified)	1%	18%	i	-14%	1%	u	i	u	i
COc1cc(NC(=O)c2ccccc2)c(OC)cc1NC(=O)CN1CCOCC1	1%	3%	i	u	-6%	-23%	x	x	x
COc1ccc2[nH]cc(CCNc3nc(-c4ccccc4OC)nc4ccccc34)c2c1	-2%	0%	i	u	-4%	2.5µM*	x	x	x
COc1cccc(Nc2ncc3nc(-c4ccc(F)cc4)c(=O)n(CCC#N)c3n2)c1	-1%	10%	i	1%	5%	484%	x	x	x
COc1ccc(-c2coc3cc(O)ccc3c2=O)c(OC)c1O	1%	0%	x	1%	x	x	x	x	x
Cc1cc(C)n2nc(C(=O)OCC(=O)Nc3ccc4c(c3)OCO4)nc2n1	0%	-1%	i	9%	-8%	9%	x	x	x
CC(C)[C@@H](CC(=O)N[C@@H]1CCCC[C@H]1C(=O)N[C@H](CC(=O)N[C@@H](CCC(=O)O)CC(=O)O)Cc1ccccc1)NC(=O)C[C@H](CO)NC(=O)[C@@H]1CNCC[C@H]1N	x	x	i	x	0%	-4%	x	x	x
CC[C@H](NC(C)C)[C@H](O)c1ccc(O)c2[nH]c(=O)ccc12	-1%	-3%	i	-5%[25.6 µM]	-2%	32µM*	x	x	x
CC(=O)OC[C@@H]1O[C@H](C/C=N\OC[C@@H](C)[C@H](OCc2ccccc2)C(C)C)C=C[C@@H]1OC(C)=O	-1%[15.4 µM]	2%[15.4 µM]	x	-6%[11.4 µM]	x	x	x	x	x
O=C(Nc1ccc(CN2CCCCC2)cc1)c1ccc2c(c1)OCO2	0%	-2%	i	-2%	-6%	24%	x	x	x
O=C1SC(SCc2ccccc2)=N/C1=C\c1ccco1	-4%	-1%	i	u	-21%	u	x	x	x
O=C(O)c1ccc(NS(=O)(=O)c2ccsc2C(=O)O)cc1	-2%	-2%	x	15%	x	x	x	x	x
N=c1c(C(=O)NCc2ccco2)cc2c(=O)n3ccccc3nc2n1Cc1ccc(Cl)cc1	0%	-1%	i	-15%	-4%	3.2µM*	x	x	x
Cc1ccc2nsnc2c1S(=O)(=O)N1CCN(Cc2ccc3c(c2)OCO3)CC1	-1%	-1%	i	-12%	-5%	16µM*	x	x	x

High-throughput results as filed in PubChem BioAssay.
